Drawing on PubChem BioAssay (NCI), this text covers growth for seven molecules.

About 83,000 compounds went through this panel and 20% of them were active in at least one assay; those are over-represented in the sample as a whole.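 Treatment: one concentration, 48 hours, 96-well format. Scoring: percent growth, with anything below 10 considered active.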 Unmarked numbers belong to inactive results. The source made the active and inactive calls.

Some test systems named below: DU-145 prostate; K-562 leukemia; MALME-3M melanoma; MDA-MB-231 breast; RXF 393 renal; SF-268 CNS; SF-295 CNS; SF-539 CNS; UACC-257 melanoma; M14 melanoma; HCT-15 colon; HT29 colon; SNB-75 CNS; SNB-19 CNS; U251 CNS; PC-3 prostate; SK-MEL-5 melanoma; UACC-62 melanoma; LOX IMVI melanoma; SK-MEL-28 melanoma.
Holding throughout (assay): NCI-60 one-dose screen, 48 h (100 = growth as untreated, 0 = no growth, -100 = all killed)
What all share (conditions): 10 µM

For the molecule `CC(C)C[C@H](NC(=O)CCn1ccc2ccccc2c1=O)B(O)O`, the growth with DU-145 prostate was 59.6%; in the assay on K-562 leukemia, 62.7%; with MALME-3M melanoma, 38.2%; with MDA-MB-231 breast, 53.8%; in the assay on RXF 393 renal it was -5.99% (active); in the assay on SF-268 CNS, 69.9%. In addition, the growth is 41% in the assay with SF-295 CNS; -11.4% (active) in the assay on SF-539 CNS; 34.5% in the assay with UACC-257 melanoma; 38% with M14 melanoma; 61.7% with HCT-15 colon; 25.7% with HT29 colon. For the same molecule, the growth in the assay on SNB-75 CNS is 77.8%; in the assay with SNB-19 CNS it was 66.1%; with U251 CNS, 68.2%; with PC-3 prostate it was 56%; in the assay on SK-MEL-5 melanoma, 29.1%; in the assay with UACC-62 melanoma, 33.3%. In addition, the results for the growth with LOX IMVI melanoma and in the assay with SK-MEL-28 melanoma were 40.6% and 36.9%, respectively.

Regarding `COC(=O)c1cnc2c(c1)Oc1ccc(Cl)cc1-c1cc(C)nn1-2`, the growth was 79.6% in the assay on DU-145 prostate; 95.8% with K-562 leukemia; 94.8% with MALME-3M melanoma; 35% with MDA-MB-231 breast; 89.8% in the assay on RXF 393 renal; 78.9% in the assay on SF-268 CNS. Besides, the growth with SF-295 CNS is 92.3%; with SF-539 CNS, 46.1%; with UACC-257 melanoma it was 107%; in the assay on M14 melanoma, 95.3%; in the assay with HCT-15 colon it was 87.3%; in the assay with HT29 colon, 82.5%. In addition, the growth in the assay on SNB-75 CNS is 91.7%; with SNB-19 CNS it was 62%; with U251 CNS, 50.4%; in the assay with PC-3 prostate, 95.1%; with SK-MEL-5 melanoma, 88.1%; with UACC-62 melanoma, 74.7%. Besides, the growth in the assay on LOX IMVI melanoma was 60.2%; in the assay on SK-MEL-28 melanoma it was 96.4%.

Regarding `Cc1cc(Cl)ccc1Nc1nc(C(F)(F)F)ccc1C(=O)N/N=C/c1ccccc1Cl`, the growth in the assay with DU-145 prostate was 36.4%; in the assay on K-562 leukemia, 56.3%; in the assay with MALME-3M melanoma, 30%; in the assay on MDA-MB-231 breast, -15.5% (active); in the assay on RXF 393 renal, 24.1%; in the assay on SF-268 CNS, 31.1%. Besides, the growth in the assay on SF-295 CNS is 8.72% (active); with SF-539 CNS, 6.63% (active); in the assay on UACC-257 melanoma, 6.87% (active); in the assay on M14 melanoma, 9.99% (active); in the assay with HCT-15 colon, 22.9%; in the assay on HT29 colon it was 14.7%. The growth in the assay on SNB-75 CNS was 37.9%; in the assay on SNB-19 CNS it was 29.5%; in the assay on U251 CNS, 22.5%; in the assay on PC-3 prostate it was 8.2% (active); in the assay on SK-MEL-5 melanoma, -54.4% (active); in the assay with UACC-62 melanoma, -4.83% (active). The growth was 20.1% in the assay on LOX IMVI melanoma and 37.2% with SK-MEL-28 melanoma.

As for `COc1ccc(-c2cc(/C=C3\C(=O)Nc4cc(Cl)ccc43)[nH]n2)cc1OC`, the growth with DU-145 prostate is 96.4%; with K-562 leukemia, 33.1%; in the assay with MALME-3M melanoma, 37.7%; in the assay with MDA-MB-231 breast, 78.2%; in the assay on RXF 393 renal, 73.1%; with SF-268 CNS, 74.4%. Also, the growth was 47.6% in the assay with SF-295 CNS; 69.1% in the assay on SF-539 CNS; 114% in the assay with UACC-257 melanoma; 68% with M14 melanoma; 51.2% with HCT-15 colon; 32.2% in the assay on HT29 colon. The growth with SNB-75 CNS was 47.1%; in the assay with SNB-19 CNS it was 87%; with U251 CNS, 75.7%; with PC-3 prostate it was 58.5%; with SK-MEL-5 melanoma, 64.8%; in the assay on UACC-62 melanoma, 56.9%. Also, the results for the growth in the assay with LOX IMVI melanoma and in the assay with SK-MEL-28 melanoma were 52.9% and 74.6%, respectively.

`CN1CCN(c2nc(-c3cccnc3)nc3sc4c(c23)CCCCCC4)CC1`: the growth was 98.9% with DU-145 prostate; 13.6% in the assay with K-562 leukemia; 106% in the assay on MALME-3M melanoma; 78.9% with MDA-MB-231 breast; 79.4% in the assay with RXF 393 renal; 80.3% in the assay on SF-268 CNS. The growth is 75.6% in the assay on SF-295 CNS; 93.3% in the assay with SF-539 CNS; 102% in the assay on UACC-257 melanoma; 101% in the assay with M14 melanoma; 93.2% with HCT-15 colon; 91.3% with HT29 colon. Further, the growth in the assay on SNB-75 CNS is 67.4%; in the assay on SNB-19 CNS it was 101%; with U251 CNS, 72.3%; in the assay on PC-3 prostate, 66.7%; with SK-MEL-5 melanoma it was 87.9%; with UACC-62 melanoma, 103%. In addition, the results for the growth in the assay with LOX IMVI melanoma and in the assay with SK-MEL-28 melanoma were 78.6% and 99.7%, respectively.

In the case of `Cn1cnc([N+](=O)[O-])c1/C=C1\Oc2ccc(Cl)cc2C1=O`, the growth in the assay on DU-145 prostate is 94.2%; in the assay on K-562 leukemia, 52.4%; in the assay on MALME-3M melanoma, 87.6%; in the assay with MDA-MB-231 breast it was 86.7%; with RXF 393 renal it was 99.1%; in the assay with SF-268 CNS it was 86.5%. In addition, the growth in the assay on SF-295 CNS was 105%; with SF-539 CNS, 99.2%; in the assay with UACC-257 melanoma it was 84.9%; with M14 melanoma, 87.5%; in the assay with HCT-15 colon it was 78.4%; in the assay with HT29 colon it was 78.4%. Further, the growth in the assay with SNB-75 CNS was 83.6%; in the assay on SNB-19 CNS it was 107%; with U251 CNS, 97.2%; in the assay on PC-3 prostate, 79.3%; in the assay with SK-MEL-5 melanoma it was 91.8%; with UACC-62 melanoma it was 91.1%. Besides, the growth is 73% in the assay with LOX IMVI melanoma and 105% with SK-MEL-28 melanoma.

With `CCN(CC)CCOC(=O)c1ccc(N=Nc2ccc(O)c(OC)c2)cc1`, the growth is 108% with DU-145 prostate; 95.3% in the assay with K-562 leukemia; 97% in the assay with MALME-3M melanoma; 110% in the assay with MDA-MB-231 breast; 89.4% with RXF 393 renal; 94.7% in the assay with SF-268 CNS. In addition, the growth with SF-295 CNS is 101%; in the assay on SF-539 CNS, 96.4%; in the assay with UACC-257 melanoma it was 96.5%; with M14 melanoma, 103%; with HCT-15 colon it was 103%; in the assay on HT29 colon, 90.7%. Moreover, the growth in the assay with SNB-75 CNS is 89.3%; with SNB-19 CNS, 104%; in the assay with U251 CNS it was 87.1%; in the assay on PC-3 prostate, 95.4%; in the assay on SK-MEL-5 melanoma, 92%; with UACC-62 melanoma it was 99.8%. Also, the growth was 92.2% in the assay on LOX IMVI melanoma and 107% in the assay on SK-MEL-28 melanoma.
